According to PubChem BioAssay (Tox21):
Several values for one entry are separate records, joined by “and”; a condition that tells them apart may be missing. Equal entries are not always repeated. Inconclusive results are not listed. Entries that show only a call come without a potency. Activity calls are given as the source filed them. Calls come from the whole dose curve; as a rule, active = well fitted curve in the direction sought with a large enough effect in the repeat runs; inconclusive = weak or mixed curves; inactive = no such curve, though single readings can be large; an effect the other way counts as inactive or inconclusive.

Key:
[1] = A CellTox Green Cytotoxicity Assay to monitor cytotoxicity in HepG2 cells - 0 hour (AID 1224882); note: nearly all actives have a fitted effect of over 35% in size
In short: (§1)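 Real-time, homogeneous cytotoxicity readout: dead-cell DNA staining by CellTox Green in HepG2 monolayers, fluorescence measured at timed intervals up to 40 h of continuous compound exposure.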

[2] = A CellTox Green Cytotoxicity Assay to monitor cytotoxicity in HepG2 cells - 32 hour (AID 1224883); note: nearly all actives have a fitted effect of over 50% in size; note: potency is the fitted concentration of half-maximal effect
In short: as §1

[3] = qHTS RealTime-Glo MT Cell Viability Assay in HEK293 cells - 8 hour (AID 1224887); note: nearly all actives have a fitted effect of over 50% in size; note: potency is the fitted concentration of half-maximal effect
In short: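 Nonlytic bioluminescent viability monitoring. HEK293 at 600 cells/well with reagent; 5 h settle; compound transfer by pintool; plates held at 37 C and read at set time points.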

[4] = A CellTox Green Cytotoxicity Assay to monitor cytotoxicity in HEK293 cells - 16 hour (AID 1224888); note: nearly all actives have a fitted effect of over 35% in size; note: potency is the fitted concentration of half-maximal effect
In short: (§2)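 Cytotoxicity was tracked continuously in HEK293 cells by a DNA-binding dye excluded from viable cells. Compounds were transferred in DMSO 5 h after seeding; fluorescence was recorded at intervals up to 40 h.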

[5] = qHTS RealTime-Glo MT Cell Viability Assay in HepG2 cells - 0 hour (AID 1224889); note: nearly all actives have a fitted effect of over 50% in size
In short: (§3)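 Viability was tracked continuously by NanoLuc luminescence from prosubstrate reduced by living HepG2 cells, at successive time points over 40 h of compound exposure. Cells with reagent were preincubated 5 h at 37 °C before compound addition.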

[6] = A CellTox Green Cytotoxicity Assay to monitor cytotoxicity in HepG2 cells - 8 hour (AID 1224890); note: nearly all actives have a fitted effect of over 45% in size
In short: as §1

[7] = A CellTox Green Cytotoxicity Assay to monitor cytotoxicity in HEK293 cells - 8 hour (AID 1224884); note: nearly all actives have a fitted effect of over 35% in size; note: potency is the fitted concentration of half-maximal effect
In short: as §2

[8] = qHTS RealTime-Glo MT Cell Viability Assay in HepG2 cells - 16 hour (AID 1224885); note: nearly all actives have a fitted effect of over 50% in size; note: potency is the fitted concentration of half-maximal effect
In short: as §3

[9] = qHTS RealTime-Glo MT Cell Viability Assay in HEK293 cells - 24 hour (AID 1224886); note: nearly all actives have a fitted effect of over 50% in size; note: potency is the fitted concentration of half-maximal effect
In short: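 Viability tracked continuously by luminescence as live cells reduce a prosubstrate for NanoLuc; HEK293 cells preincubated 5 h, compound-treated at 37 C, and read at 0, 8, 16, 24, 32 and 40 h.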

SMILES	Potency [1]	Potency [2]	Potency [3]	Potency [4]	Potency [5]	Potency [6]	Potency [7]	Potency [8]	Potency [9]
c1cc(C(c2ccc(OCC3CO3)cc2)c2ccc(OCC3CO3)cc2)ccc1OCC1CO1 (stereo not given)	inactive	inactive	inactive	inactive	inactive	inactive	–	–	–
O=C(Nc1cccc(Cl)c1)OCC#CCCl	inactive	–	–	inactive	inactive	inactive	inactive	43.6 µM (active)	49 µM (active)
O=C(Oc1ccccc1)c1ccccc1C(=O)Oc1ccccc1	inactive	inactive	inactive	inactive	–	inactive	inactive	–	inactive
Oc1ccc2c(c1)-c1ccccc1C2	inactive	49 µM (active)	–	inactive	inactive	–	inactive	–	–
CCc1cc(SCc2sc(-c3ccc(C(F)(F)F)cc3)nc2CN2CCN(c3ccc(OC)cc3)CC2)ccc1OCC(=O)O	inactive	inactive	–	inactive	inactive	–	inactive	–	21.9 µM (active)
CCOc1ccc2nc3cc(N)ccc3c(N)c2c1	inactive	16.9 µM (active)	inactive	inactive	inactive	inactive	inactive	–	–
Nc1ccc(N)c2ccccc12	–	54.9 µM (active)	24.5 µM (active)	inactive	inactive	inactive	inactive	–	–
CCCCCCCC/C=C\CCCCCCCCOCCO	inactive	63.7 µM (active)	–	inactive	inactive	–	inactive	–	3.19 µM (active)
Fc1ccc(C(c2ccc(F)cc2)N2CCN(C/C=C/c3ccccc3)CC2)cc1	inactive	inactive	–	inactive	inactive	inactive	–	–	–
CCCCCCOC(=O)c1ccc(O)cc1	inactive	43.7 µM (active) and 7.76 µM (active)	43.7 µM (active) and 24.5 µM (active)	inactive	inactive	inactive	–	inactive	43.7 µM (active) and 24.5 µM (active)
OCc1c[nH]c2ccccc12	inactive	–	–	–	inactive	inactive	–	inactive	–
Cc1cccc2c1cc1ccc3cccc4ccc2c1c34	inactive	inactive	–	–	inactive	inactive	–	inactive	–
Oc1ccc(C2(c3ccc(O)cc3)CC3CC2C2CCCC32)cc1 (stereo not given)	inactive	–	–	inactive	inactive	inactive	–	inactive	41.9 µM (active)
Nc1c(Cl)cc(Cl)cc1Cl	inactive	–	–	21.6 µM (active)	inactive	inactive	21.6 µM (active)	inactive	inactive
